The source made the active and inactive calls. How the source made its calls: active means hit-call score of the fitted dose curve at least 0.9, where 1 is the maximum; inactive means score below 0.9.
Read-out: Interferon-gamma inducible Protein 10 (IP10), CXCL10 (gene 3627)
Assay: BSK_BE3C_IP10: BioMAP Diversity Plus: BE3C Assay for Interferon-gamma inducible Protein 10 (IP10) Biomarker Activity (AID 2283034)
Details: primary human bronchial epithelial cells; actives raise or lower the signal
Outline: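 IP-10 quantified by ELISA serves as the endpoint. Cells: primary human bronchial epithelium, read 24 h after compound addition. Activity is derived by bidirectional fitting with DMSO as negative control.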

| Structure (SMILES) | AC50 | outcome |
| --- | --- | --- |
| O=C1C(Cl)=C(Cl)C(=O)C(Cl)=C1Cl | 33.2 µM (active) | – |
| N#CCCCCC#N | – | inactive |
| CC(C)(c1cc(Cl)c(O)c(Cl)c1)c1cc(Cl)c(O)c(Cl)c1 | 7.58 µM (active) | – |
| COCC(=O)N(c1c(C)cccc1C)N1CCOC1=O | – | inactive |
| CC(C)CCCCCCCOP(=O)(Oc1ccccc1)Oc1ccccc1 | 28 µM (active) | – |
| C=CCN(CC=C)C(=O)C(Cl)Cl | – | inactive |
| c1ccc(Nc2ccc3ccccc3c2)cc1 | 20 µM (active) | – |
| Cc1ccc(OP(=O)(Oc2ccc(C)cc2)Oc2ccc(C)cc2)cc1 (tested in a mixture with another compound) | – | inactive |
| O=S(=O)(c1ccccc1)c1ccccc1 | – | inactive |
| CC(=O)/C=C/c1ccccc1 | – | inactive |

Read-out: Transforming growth factor beta 1 (TGFb1), TGFB1 (gene 7040)
Assay: BSK_BE3C_TGFb1: BioMAP Diversity Plus: BE3C Assay for Transforming growth factor beta 1 (TGFb1) Biomarker Activity (AID 2283036;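 further: TGF-b1 protein level measured by ELISA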)
Details: primary human bronchial epithelial cells; actives raise or lower the signal
Outline: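 Bronchial epithelial primary cells are treated with test chemical, then TGF-b1 is quantified by ELISA after 24 hours. Values derive from bidirectional fitting against DMSO, with cytotoxicity checked by SRB staining in parallel cultures.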

| Structure (SMILES) | outcome |
| --- | --- |
| O=C1C(Cl)=C(Cl)C(=O)C(Cl)=C1Cl | inactive |
| N#CCCCCC#N | inactive |
| CC(C)(c1cc(Cl)c(O)c(Cl)c1)c1cc(Cl)c(O)c(Cl)c1 | inactive |
| COCC(=O)N(c1c(C)cccc1C)N1CCOC1=O | inactive |
| CC(C)CCCCCCCOP(=O)(Oc1ccccc1)Oc1ccccc1 | inactive |
| C=CCN(CC=C)C(=O)C(Cl)Cl | inactive |
| c1ccc(Nc2ccc3ccccc3c2)cc1 | inactive |
| Cc1ccc(OP(=O)(Oc2ccc(C)cc2)Oc2ccc(C)cc2)cc1 (tested in a mixture with another compound) | inactive |
| O=S(=O)(c1ccccc1)c1ccccc1 | inactive |
| CC(=O)/C=C/c1ccccc1 | inactive |
